Our source for the growth values is PubChem BioAssay (NCI).

Compounds without any hit were thinned out: in the full panel of roughly 83,000, 20% have a hit.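 For each line, cells grew in 96-well plates with the test compound present at a single concentration for 48 hours.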 A number with no mark means an inactive call. Active and inactive are the calls of the source. The calls were made as follows: active = growth percent below 10; inactive = the rest.

Experiment in all cases: NCI-60 one-dose screen, 48 h (100 = growth as untreated, 0 = no growth, -100 = all killed)
What all share (conditions): 10 µM

Test [1] deals with NCI-H23 lung.
For test [2], the system named is NCI-H226 lung.
Test [3] has as its system NCI-H322M lung.
In test [4] the test system is HOP-62 NSCLC.
Test [5] concerns NCI-H460 lung.
For test [6], the system named is HOP-92 NSCLC.
In test [7] the test system is NCI-H522 lung.
Test [8] relates to A549/ATCC NSCLC.
The test system of test [9] is 786-0 renal.
In test [10] the test system is COLO 205 colon.

In the case of `C#CCNCCN1C(=O)c2ccc3c4c(ccc(c24)C1=O)C(=O)N(CCNCC#C)C3=O`, the growth in test [1] is 23.8%; in [2], 20.9%; in [3] it was 28.7%; in [4] it was 48.4%; in test [5], 12.8%; in test [6] it was 91.2%. For the same molecule, the growth was 26.3% in test [7], 29.2% in test [8], 43.1% in test [9] and -77.3% (active) in [10].
Turning to `COc1cc(CSc2nc3ccc(C)cc3c(=O)n2Cc2ccccc2)cc(OC)c1OC`, the growth was 21.3% in [1]; 47.3% in test [2]; 46.2% in test [3]; 40.5% in test [4]; 17.7% in [5]; 56.6% in test [6]. Further, the growth was -14.5% (active) in test [7], 40% in test [8], 46.8% in [9] and -18.7% (active) in [10].
In the case of `O=NN(CCCl)C(=O)Nc1ccc(NC(=O)N(CCCl)N=O)cc1`, the growth is 107% in [1]; 96.5% in test [2]; 112% in [3]; 105% in test [4]; 88.7% in test [5]; 84.8% in [6]. Besides, the growth is 114% in [7], 82.8% in [8], 61.3% in test [9] and 105% in test [10].
Regarding `COc1ccc(-c2csc(-c3cc(Cl)cc(Cl)c3Cl)n2)cc1`, the growth in [1] is 91.4%; in test [2], 88.9%; in test [3] it was 98.6%; in test [4], 91.1%; in test [5] it was 97.9%; in test [6], 85.8%. Further, the growth was 81.8% in test [7], 54.5% in test [8], 111% in test [9] and 91.6% in test [10].
With `CCOC(=O)c1c(C(F)(F)F)n([O-])c2ccc(OC)cc2[n+]1=O`, the growth in test [1] was 30.3%; in test [2], 47.4%; in test [3], 58%; in test [4], 17.1%; in test [5], 18.7%; in test [6], -34.7% (active). The growth in test [7] is -25.9% (active); in test [8], 26.8%; in [9] it was 42.2%; in [10] it was 31.1%.
For the molecule `Clc1ccc(-c2nc(-c3cccs3)cn3ccnc23)cc1`, the growth in [1] was 71.1%; in test [2] it was 72%; in [3] it was 97.4%; in [4], 57.7%; in [5], 81.3%; in [6], 81.5%. Moreover, the growth in test [7] was 28%; in test [8] it was 57.4%; in test [9], 99.8%; in test [10], 71.1%.
As to `NC(=O)c1ccc(Br)o1`, the growth in [1] is 95.1%; in [2], 104%; in test [3], 104%; in test [4] it was 91.7%; in [5] it was 109%; in test [6] it was 114%. In addition, the growth was 88.3% in [7], 109% in test [8], 96.8% in test [9] and 103% in test [10].
In the case of `COc1cc(C)c2sc3ccccc3c(=O)c2c1NCCN(C)C`, the growth in test [1] is 76.3%; in test [2], 74%; in [3] it was 90.6%; in test [4], 67.7%; in [5], 22.2%; in test [6], 19.1%. Also, the growth in [7] was 80.1%; in test [8], 28.8%; in test [9], 65.9%; in [10], 16.1%.
For the molecule `COc1cc(C2C(C#N)=C(c3c[nH]c4ccccc34)Nc3nc(N)[nH]c(=O)c32)cc(OC)c1OC` (stereo not given), the growth in [1] was 80.7%; in [2], 86.3%; in test [3], 104%; in test [4], 82.9%; in [5] it was 106%; in test [6] it was 47.8%. Moreover, the growth in test [7] is -11.7% (active); in test [8], 105%; in [9], 100%; in test [10], 65%.
Regarding `O=C(/C=C/c1nnc2n(Cc3ccccc3)c(=O)c3c4c(sc3n12)CCCC4)c1ccccc1`, the growth in test [1] was 96.9%; in [2] it was 102%; in test [3] it was 107%; in test [4], 92.4%; in test [5], 104%; in test [6], 77.1%. In addition, the growth in test [7] is -3.27% (active); in test [8] it was 104%; in [9], 83.8%; in test [10], 78.6%.
On to `CC(=O)Oc1c(C)c(C)c2c(c1C)CCC(C)(CC(=O)OCCCCCCCCCCC[P+](c1ccccc1)(c1ccccc1)c1ccccc1)O2` (stereo not given), for which the growth was -52.2% (active) in test [1]; 13.2% in [2]; 13.7% in test [3]; -84.7% (active) in test [4]; -46.5% (active) in test [5]; -85.4% (active) in test [6]. For the same molecule, the growth in [7] is -78.5% (active); in test [8] it was -72% (active); in test [9], -92% (active); in [10], -73.9% (active).
Take `COc1cc(-c2nc3cc(Cl)c(Cl)cc3[nH]2)ccc1OCC(=O)NN`: the growth is 92.8% in [1]; 90.5% in test [2]; 79.1% in [3]; 72% in test [4]; 84.8% in test [5]; 94% in [6]. Also, the growth is 67.5% in [7], 71% in [8], 96.1% in test [9] and 108% in [10].
For the molecule `Cc1nc(Nc2nc3ccccc3o2)nc(-c2cccc([N+](=O)[O-])c2)c1C(=O)Nc1ccc(F)c(Cl)c1`, the growth in test [1] is 0.258% (active); in test [2], 10.3%; in test [3] it was 24.9%; in [4] it was 16%; in test [5], 2.04% (active); in [6], -38.9% (active). For the same molecule, the growth in test [7] is -20.5% (active); in test [8], 5.85% (active); in [9], 18.4%; in test [10] it was 9.63% (active).
In the case of `CS(=O)(=O)Nc1ccc([N+](=O)[O-])cc1Oc1ccccc1`, the growth in test [1] was 92.6%; in test [2], 96%; in test [3] it was 103%; in test [4], 93%; in test [5], 102%; in test [6] it was 51.8%. Also, the growth in [7] is 92.6%; in test [8], 89.3%; in test [9] it was 98.4%; in test [10], 99.7%.
